Inhibition data for 63 compounds are collected here from PubChem BioAssay AID624330 (Southern Research Specialized Biocontainment Screening …, 2012).

Among all 340,000 compounds or so, about 2,100 (0.62%) were called active. Only a sample is shown. Results with a measured potency or affinity are listed apart. Unmarked numbers belong to inactive results.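 The calls were made as follows: active = first-screen hits whose inhibition reached a set limit at any dose in the follow-up dose series; inconclusive = inhibition above the set first-screen limit but never retested; inactive = the rest.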

A word on the inhibition: it is the relative decrease from the control value, in per cent.

The target of this assay is Rac GTPase-activating protein 1 (Homo sapiens) (UniProt Q9H0H5). Nature of the assay: blockers of MgcRacGAP-driven Rac1 GTP hydrolysis – biochemical, ADP Hunter fluorescence, primary and confirmatory, confirmation (AID 624330).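 Also: fluorescence reports GDP produced by GAP-driven GTP hydrolysis.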 As to conditions: MgcRacGAP-stimulated Rac1 GTP hydrolysis, at 30 µM, hits give high values, GST-tagged Rac1 F28L mutant substrate.
Rac GTPase-activating protein 1 (Homo sapiens), sequence (Q9H0H5 whole entry, looked up): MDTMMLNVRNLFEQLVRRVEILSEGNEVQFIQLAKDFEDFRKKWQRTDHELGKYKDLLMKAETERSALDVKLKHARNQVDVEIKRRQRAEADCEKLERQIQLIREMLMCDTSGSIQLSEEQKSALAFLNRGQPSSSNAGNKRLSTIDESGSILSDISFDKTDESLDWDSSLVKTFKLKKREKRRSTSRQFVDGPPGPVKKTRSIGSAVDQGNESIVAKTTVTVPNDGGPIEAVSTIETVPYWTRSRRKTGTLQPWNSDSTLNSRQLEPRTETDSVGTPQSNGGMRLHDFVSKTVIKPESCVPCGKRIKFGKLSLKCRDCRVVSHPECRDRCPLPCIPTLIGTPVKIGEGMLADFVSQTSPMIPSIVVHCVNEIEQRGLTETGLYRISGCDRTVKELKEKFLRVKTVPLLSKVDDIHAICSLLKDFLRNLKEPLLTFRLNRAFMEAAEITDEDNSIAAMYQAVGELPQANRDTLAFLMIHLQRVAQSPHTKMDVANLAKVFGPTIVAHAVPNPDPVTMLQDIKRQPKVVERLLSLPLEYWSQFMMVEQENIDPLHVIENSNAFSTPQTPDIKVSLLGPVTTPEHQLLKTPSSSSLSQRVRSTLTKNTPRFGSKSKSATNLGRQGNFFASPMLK
For `CCOc1cc(/C=C(\C#N)C(=O)Nc2ccccc2C(=O)O)ccc1OC(=O)c1ccc(C)cc1`, the inhibition is 12.7%.

As for `CCOC(=O)C1=C(N)n2c(s/c(=C\c3cccnc3)c2=O)=C(C#N)C1c1cccnc1` (stereo not drawn), the inhibition is 9.67%.

As to `CCOc1ccc(NC(=O)CN2CC(c3ccccc3)CC2=O)cc1` (stereo not drawn), the inhibition is 1.86%.

Turning to `CSc1cc(N2CCOCC2)nc(-c2ccccc2Cl)n1`, the inhibition was 2.89%.

Turning to `CCN1C(=O)[C@H]2[C@@H](c3ccc(-c4ccc(F)cc4)c(OC)c3)N[C@@](Cc3ccccc3)(C(=O)OC)[C@H]2C1=O`, the inhibition was 0.02%.

For `OC(CN1CCN(C(c2ccccc2)c2ccccc2)CC1)c1ccccc1` (stereo not drawn), the inhibition was 8.44%.

Turning to `O=C(NCc1cccc(Cl)c1)C1CCC(=O)N(CCCN2CCCC2=O)C1` (stereo not drawn), the inhibition was 10.9%.

Regarding `CN(C(=O)c1cccc(C#CC(C)(C)O)c1)C1CCCN(Cc2ccccc2F)C1` (stereo not drawn), the inhibition is -6.83%.

With `O=C(CSc1ccccc1)N1CCN(c2ccccc2)CC1`, the inhibition is 10.2%.

With `COc1ccc(N2CCN(C(=O)CSc3ccccc3)CC2)cc1`, the inhibition was 17.2%.

In the case of `Cc1cnc(CNC(=O)c2ccc3oc(C(C)C)nc3c2)[nH]1`, the inhibition was -0.66%.

Regarding `Cc1cc(Cl)cc(Br)c1OCCCCn1cncn1`, the inhibition was 15.5%.

Turning to `Cc1cc(Cl)c(OCCCn2cncn2)c(Br)c1`, the inhibition was 13.1%.

Regarding `O=c1c2ccccc2nnn1-c1ccccc1[N+](=O)[O-]`, the inhibition was 10.5%.

`COc1cc(C(=S)N2CCCC2)ccc1O`: the inhibition was 24.9%.

Turning to `COc1cc(C(=S)N2CCCCC2)ccc1O`, the inhibition was 13.6%.

In the case of `O=C(OCc1ccccc1)N1CCC2CC1c1cc(N3CCNCC3)ccc12` (stereo not drawn), the inhibition was 10.7%.

On to `Cn1c(=O)[nH]c(=O)c2c1nc(N1CCCCCC1)n2Cc1cccc2ccccc12`, for which the inhibition is 12.6%.

Consider `CCOC(=O)C(Cc1ccccc1)NC(C)=O` (stereo not drawn), for which the inhibition was -0.49%.

On to `CC(=O)NC(Cc1ccccc1)C(C)=O` (stereo not drawn), for which the inhibition was 8.26%.

With `COc1cc(CCC(=O)Nc2nnc(-c3cccnc3)s2)cc(OC)c1OC`, the inhibition was 9%.

With `COc1ccccc1CNc1ccc(N2CCOCC2)c(C(=O)O)c1`, the inhibition is 11.4%.

On to `Clc1cc(NCc2cccs2)ccc1N1CCOCC1`, for which the inhibition was 14.1%.

Take `O=C(O)c1cc(NCc2cccs2)ccc1N1CCOCC1`: the inhibition is 8.2%.

Turning to `COC(=O)c1cc(NCc2c(F)cccc2Cl)ccc1N1CCOCC1`, the inhibition was 23.3%.

Turning to `COC(=O)c1cc(NC(=O)c2cccs2)ccc1N1CCOCC1`, the inhibition was 8.25%.

On to `CCOC(=O)c1cc(NC(=O)c2cccs2)ccc1N1CCOCC1`, for which the inhibition is 10.9%.

For `CC(C)[C@H](NC(=O)c1ccccc1)C(=O)OCC(=O)N1CC2(C)CC1CC(C)(C)C2` (stereo partly drawn), the inhibition was -5.69%.

Consider `Cc1ccc(S(=O)(=O)N2CCN(c3nc(CN4CCCC4)nc4sc(C)c(C)c34)CC2)cc1`, for which the inhibition is 6.41%.

On to `CC(C)OC(=O)CSc1nnc(-c2ccc(Cl)cc2Cl)o1`, for which the inhibition is 9.06%.

For `O=C1OCCC1=COCCCCCOC=C1CCOC1=O`, the inhibition was 3.03%.

On to `N#Cc1ccccc1NC(=O)CSc1n[nH]c(=O)n1C1CC1`, for which the inhibition is -2.21%.

In the case of `COc1ccccc1CN1CCNC(=O)C1CC(=O)NCCc1cnccn1` (stereo not drawn), the inhibition is 4.17%.

In the case of `COc1ccccc1/C=N/NC(=O)C(C)Cn1cnc2ccccc21` (stereo not drawn), the inhibition is 2.07%.

Consider `COc1cc(C(=O)NC(c2ccccc2)c2ccccc2)cc(OC)c1C`, for which the inhibition was 2.28%.

For the compound `COc1cc(NC(c2ccccc2)c2ccccc2)cc(OC)c1OC`, the inhibition was 11%.

Consider `O=C(OCC(=O)N1CCN(S(=O)(=O)c2ccc(Cl)cc2)CC1)c1cccc(OC(F)F)c1`, for which the inhibition is 5.16%.

`O=C(c1ccc(O)c(Br)c1)c1cc(Br)ccc1O`: the inhibition was 4.27%.

In the case of `O=C(CCNC(=O)c1ccco1)Nc1ccccc1OC(F)F`, the inhibition was 5.22%.

As to `CCCC1=Nc2cc(C(=O)NCCCN3CCOCC3)ccc2Sc2ccccc21`, the inhibition was 10.2%.

As to `CC(Nc1ccc(Cl)cc1)c1cc(Cl)ccc1O` (stereo not drawn), the inhibition was 7.06%.

For the compound `CCOc1ccc(NC(C)c2cc(Cl)ccc2O)cc1` (stereo not drawn), the inhibition is 15.5%.

Consider `COC(=O)c1ccc(Nc2nc(-c3ccncc3)nc3ccccc23)cc1`, for which the inhibition was 4.52%.

On to `CCN1CCN(C(=O)C2CCN(C(=O)c3cc4sccc4n3CC)CC2)CC1`, for which the inhibition was 9.89%.

On to `FC(F)(F)c1cccc(N2Cc3ccccc3C2)c1`, for which the inhibition was 11.1%.

Consider `FC(F)(F)c1cccc(CN2CCCCCC2)c1`, for which the inhibition is 26.2%.

Take `CN1CCC(N2CCN(c3cccc(C(F)(F)F)c3)CC2)CC1`: the inhibition was 5.09%.

Regarding `O=C(N/N=C/c1ccccc1O)c1cccc(C(F)(F)F)c1`, the inhibition is -1.42%.

`O=C(C1CCC1)N1CCN(c2cccc(C(F)(F)F)c2)CC1`: the inhibition was 0.34%.

Turning to `Oc1ccc(N=Nc2cccc(C(F)(F)F)c2)cc1C=Nc1ccc(N2CCOCC2)cc1`, the inhibition was 9.72%.

For `O=C(C1=C(O)C(=O)N(CCN2CCOCC2)C1c1ccccn1)c1cccs1` (stereo not drawn), the inhibition was 8.66%.

On to `COc1cc2c(cc1NC(=O)c1ccc(C)c([N+](=O)[O-])c1)oc1ccccc12`, for which the inhibition was 8.23%.

As for `CN(C)S(=O)(=O)c1ccc(C(=O)Nc2cccc(C(=O)O)c2)cc1`, the inhibition is -1.04%.

For `CCN(CC(=O)N1CCCCC1)S(=O)(=O)c1ccccc1`, the inhibition was 5.64%.

Turning to `CCOC(=O)C1CCN(C(=O)c2cccc(S(=O)(=O)N3CCc4ccccc43)c2)CC1`, the inhibition is 3.11%.

With `CCCCNC(=O)C(CC)Sc1nc2sc(C(=O)OC)c(C)c2c(=O)n1N` (stereo not drawn), the inhibition is 9.24%.

Consider `CCCCOC(=O)c1nc(Cl)c(Cl)c(N)c1Cl`, for which the inhibition was -9.26%.

As to `O=C1C=C(Nc2ccc(Cl)cc2)CC(c2ccco2)C1` (stereo not drawn), the inhibition is 5.91%.

Consider `O=C1C=C(Nc2cccc(O)c2)CC(c2ccco2)C1` (stereo not drawn), for which the inhibition is 9.63%.

As for `Oc1[nH]c2ccccc2c1N=Nc1ccc(F)cc1`, the inhibition is 4.29%.

On to `O=C(O)c1ccc(N=Nc2c(O)[nH]c3ccccc23)cc1`, for which the inhibition was 5.98%.

`CCN1CCN(S(=O)(=O)c2ccc(S(=O)(=O)NCC3CCCO3)cc2)CC1` (stereo not drawn): the inhibition was 1.86%.

As for `CCN1CCN(C(=O)NC2CCCCC2)CC1`, the inhibition was 30.1%.
